GCN5L2 inh – qHTS Assay for Inhibitors of GCN5L2; Histone acetyltransferase KAT2A (Homo sapiens), Q92830; GCN5L2 HAT assay, ThioGlo1 CoA-SH fluorescence; Potency, µM (titrated, usually from 58.9 µM), for the others: at the highest dose activity change, negative = inhibition, actives largely listed as inhibitors; actives 0.21% (n = 390,000)
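Enzyme at 20nM final was mixed with library compounds for 15 min at room temperature. Peptide H3(1-25) at 75uM, acetyl-CoA at 70uM and ThioGlo1 at 50uM were then added. Plates were read immediately and after 20 min (Ex340nm/Em540nm).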
VDR inhibitor – Inhibitors of the vitamin D receptor (VDR): qHTS; Vitamin D3 receptor (Homo sapiens), P11473; VDR-SRC2-3 peptide fluorescence polarization, 2 h; Potency, µM, for the others: max response, negative = inhibition, most hits filed as inhibitors; actives 0.93% (n = 400,000); AID 504847, 2011
Target sequence (P11473 whole entry, looked up): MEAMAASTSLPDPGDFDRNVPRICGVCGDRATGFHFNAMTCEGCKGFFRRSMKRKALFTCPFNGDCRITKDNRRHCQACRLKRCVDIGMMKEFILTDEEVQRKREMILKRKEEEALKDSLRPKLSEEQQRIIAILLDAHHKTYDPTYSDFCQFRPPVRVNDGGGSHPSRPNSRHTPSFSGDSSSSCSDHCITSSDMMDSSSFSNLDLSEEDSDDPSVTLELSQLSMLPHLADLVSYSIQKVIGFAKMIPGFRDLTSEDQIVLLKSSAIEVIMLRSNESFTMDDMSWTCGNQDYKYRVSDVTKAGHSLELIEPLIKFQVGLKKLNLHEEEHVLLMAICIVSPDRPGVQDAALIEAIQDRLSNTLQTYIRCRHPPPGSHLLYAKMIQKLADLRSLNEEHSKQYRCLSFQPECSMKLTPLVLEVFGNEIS
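The screen uses fluorescence polarization to detect compounds that interfere with recruitment of the SRC2-3 coactivator peptide to VDR; plates are read after 2 h at room temperature.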
12-LOX inh – Primary qHTS assay for inhibitors of human arachidonate 12S-lipoxygenase (ALOX12): Round 2; Polyunsaturated fatty acid lipoxygenase ALOX12 (Homo sapiens), P18054; purified 12hLO, xylenol orange hydroperoxide absorbance; Potency, µM (top dose mostly 108 µM), without a hit: at the top dose activity change, negative = inhibition, usual class: inhibitors; actives 1.1% (n = 580,000); AID 1671190, 2021
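Purified human 12hLO at 150 nM in 25 mM Hepes, 0.01% Triton X-100, pH 7.0, preincubated 15 min at room temperature with compound. Reaction started with 40 uM arachidonic acid, 30 min at room temperature. Hydroperoxide measured by Fe-xylenol orange, 573/405 nm absorbance ratio.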
PLK1 PBD block – qHTS for Inhibitors of PLK1-PDB (polo-like kinase 1 - polo-box domain): Primary Screen; Serine/threonine-protein kinase PLK1 (Homo sapiens), P53350; Plk1 PBD binding of FITC phosphopeptide, fluorescence polarization; Potency, µM, for the others: max response, negative = inhibition, hits mostly inhibitors; actives 2.8% (n = 360,000); AID 720504, 2013; note: series mostly up to about 57 µM; nearly all actives have a fitted effect of over 65% in size
Active calls of the source: *; i = inactive; ? = inconclusive; . = not tested or not shown; [ ] = dose if it differs, or a comment. In the library only some 3% were active in any assay of this set; here they are far more common. Calls come from the whole dose curve; as a rule, active = well fitted curve in the direction sought with a large enough effect; inconclusive = small, poorly fitted or top-dose-only effect, or another doubt; inactive = no such curve, though single readings can be large; an effect the other way counts as inactive or inconclusive. % is set by controls: 0 for no effect and ±100 for the full control effect; potency is the fitted concentration of half-maximal effect.

SMILES	GCN5L2 inh	VDR inhibitor	12-LOX inh	PLK1 PBD block
COC(=O)Cn1c(C)c(/C=C/c2cc[n+](C)cc2)c2ccccc21	-26.6%	-4.0%	44.7µM*	50.8%
Cc1ccc(NC(=O)Cn2cnc3ccccc32)cc1C	-2.1%	?	-0.5%	13.4µM*
O=C(/C=C/c1ccc(Cl)cc1)Nc1ccc(N2CCOCC2)cc1	-5.3%	?	-10.8%	23.8µM*
CNc1ccc(Br)cc(C(=O)/C=C/c2cc(OC)ccc2OC)c1=O	?	?	?	-27.5%
Cc1cc(C)cc(N2C(=O)C3CCCN3C2=S)c1 (stereo not drawn)	-9.5%	-15.8%	8.7%	?
COc1ccc(S(=O)(=O)Nc2c(C(=O)O)[nH]c3ccccc23)c(OC)c1	-4.5%	-11.9%	-15.2%	-10.6%
Cc1cccc(N2CCN(C(=O)C3CCC(=O)N(C4CC4)C3)CC2)c1C (stereo not drawn)	-2.2%	?	-0.4%	7.52µM*
COC(=O)c1sccc1NC(=O)CN(C)NS(=O)(=O)c1ccc([N+](=O)[O-])cc1	-9.9%	-26.9%	?	23.8µM*
Cc1cc(-c2nnc(SCC(=O)Nc3ccccc3F)n2N)n[nH]1	0.8%	-6.3%	1.2%	-13.9%
Cc1nc2ccccc2n2c(O)c(CC(=O)O)cc12	-28.8%	-6.3%	?	23.8µM*
CCC(CC)c1nnc(NC(=O)CS(=O)(=O)c2ccc(C)cc2)s1	-4.8%	44.7µM*	?	11.9µM*
Cc1cccc(N2NC(=O)/C(=C/c3ccc(-c4ccc(Cl)c(C(=O)O)c4)o3)C2=O)c1	-24.6%	?	?	16.8µM*
COc1c(C)cc(Br)cc1C(=O)NC(=S)Nc1ccc(Cl)c(C(=O)O)c1	-4.7%	-15.7%	?	16.8µM*
CCc1cccc(NC(=O)N2CCCC(c3noc(COc4ccccc4F)n3)C2)c1 (stereo not drawn)	.	.	23.3%	.
CC(=O)Nc1ccc(SCCN2CCN(CC(C)C)CCC2=O)cc1	.	50.1µM*	.	.
CCc1nnc(N/N=C/c2c(C)[nH]c3ccccc23)n1N	-2.1%	-19.9%	31.6µM*	-9.3%
CC(OC(=O)c1ccc2ccccc2c1)C(=O)N(C)Cc1ccccc1 (stereo not drawn)	-3.0%	-5.0%	?	-13.6%
COc1cc(OC)c2c(C)c(CC(=O)NCCN3CCOCC3)c(=O)oc2c1	.	.	9.7%	.
COc1ccccc1CNC(=O)CN(c1ccccc1)S(=O)(=O)N(C)C	.	.	49.3%	.
COC(=O)c1c(Cl)c2n3ccccc3c(C)c(-c3ccccc3)c-2c1C(=O)OC	-5.8%	-19.7%	?	23.8µM*
O=c1nc2s/c(=C\c3ccco3)c(=O)n2nc1Cc1ccc(F)cc1	?	?	0.0%	-22.8%
Cc1ccc(CN2CCc3oc(C)c(C(=O)NC4CCCC4)c3C2)cc1	.	.	25.1µM*	.
CN(C)CCC(=O)c1ccc(Cl)cc1	5.1%	-24.1%	-16.6%	4.23µM*
O=[N+]([O-])c1ccc(Cl)c(CN2CCCCCC2)c1	0.1%	0.7%	0.562µM*	-9.4%
CN(CC(=O)Nc1ccc(Cl)cc1)S(=O)(=O)c1ccc2c(c1)n(C)c(=O)c(=O)n2C	-20.9%	9.2%	17.6%	4.8%
SMILES	GCN5L2 inh	VDR inhibitor	12-LOX inh	PLK1 PBD block
Cc1cc(C)cc(NC(=S)N(Cc2ccc(Cl)cc2)Cc2ccc(C(=O)O)cc2)c1	-6.2%	-19.6%	35.5µM*	-7.6%
CCNC(=O)Nc1ccc2c(c1)c(=O)n(C)n2Cc1ccc(Cl)cc1	.	.	14.1µM*	-26.7%
Cc1[nH]c2ccccc2c1CCO	-3.3%	-2.4%	-5.0%	1.8%
c1ccc(-c2nccc(-c3ccco3)n2)nc1	-4.3%	-0.8%	2.5%	4.0%
NC(=S)NN=C(Cc1ccccc1)Cc1ccccc1	7.9%	?	11.2µM*	-10.9%
COCCn1cnnc1SCC(=O)Nc1sc2c(c1C#N)CCC2	-3.9%	-9.9%	-15.6%	-7.0%
CCN(CC)S(=O)(=O)c1cccc(C(=O)N/N=C/c2ccc(O)c(O)c2O)c1	-23.9%	-12.7%	?	8.44µM*
COc1ccccc1NC(=O)c1ccc(NC(=O)CSc2n[nH]c(N)n2)cc1	-4.7%	-17.7%	-2.1%	29.9µM*
Cc1ccc(CN(C(=O)c2cc(=O)c3cc(Cl)c(C)cc3o2)c2ccccn2)o1	.	.	25.1µM*	.
COc1ccc(Cc2c(-c3cccc(Cl)c3)nc3c(C)cc(Br)cn23)c(C)c1	.	.	7.94µM*	-18.4%
Cl/C(=C/c1ccc(Cl)cc1)c1ncc(-c2ccc(Cl)cc2)o1	.	.	35.5µM*	.
C=CCNC(=S)N/N=C/c1ccccc1C(F)(F)F	.	.	2.4%	.
COC(=O)C1=C(N)OC2=C(C(=O)CC(C)(C)C2)C1c1ccoc1 (stereo not drawn)	-4.4%	-20.8%	-7.1%	4.74µM*
COc1ccc(OC)c(NC(=S)NCCSc2ccc(C)cc2)c1	-9.0%	-25.9%	?	-7.6%
Cc1nc2ccccc2c(C)c1CC(=O)NCC(C)C	.	.	-2.0%	.
CC(=O)N1CCN(c2ccc(NCc3ccc(C)cc3)cc2)CC1	1.6%	?	?	-9.5%
COc1ccc(C(=O)C2CCCN(C(=O)c3ccc(C(C)=O)s3)C2)c(C)c1 (stereo not drawn)	-24.2%	-1.4%	4.0%	29.9µM*
COc1c(C)cnc(CN2CCN(C(C(=O)O)c3c[nH]c4ccc(CO)cc34)CC2)c1C (stereo not drawn)	.	.	8.5%	.
O=c1c2ccccc2c(-c2cccc(C(F)(F)F)c2)nn1-c1ccccc1	-10.1%	8.1%	149.0%	3.7%
Oc1c(C(c2ccccn2)N2CCC(Cc3ccccc3)CC2)cc(Cl)c2cccnc12 (stereo not drawn)	-13.8%	?	?	?
CC1CCN(C(=O)C(=O)N2CCN(c3nc(-c4ccco4)c4c(c3C#N)CC(C)(C)OC4)CC2)CC1	.	.	14.1µM*	.
Cc1cc(C)c(CC(=O)O)c(C)c1	.	.	1.58µM*	.
COCCNC(=S)N1CCN(c2nc(-c3ccc(Cl)cc3)cs2)CC1	-1.8%	-13.0%	-1.5%	23.8µM*
CCCCC/C=C\C=C\C(=O)OCC	.	.	-28.2%[176 µM]	.
CN(C)c1ccc(C=c2c3ccccc3n3c2cc(-c2ccccc2)[n+]3C)cc1	.	-15.2%	39.8µM*	-0.5%
SMILES	GCN5L2 inh	VDR inhibitor	12-LOX inh	PLK1 PBD block
Cc1ccccc1CNC(=O)c1ccccc1N	1.6%	11.5%	-0.5%	-3.1%
COc1ccc([C@H]2C[C@@H](O)[C@@H](O)[C@@H]2NCc2cn(C)c3ccccc23)cc1	.	.	39.8µM*	.
CNCc1cn2cc(Cl)ccc2n1	0.6%	-19.9%	-2.8%	26.7µM*
COCCNC(=O)c1ccccc1N(Cc1ccccc1)S(=O)(=O)c1ccc(C)cc1	-6.2%	-28.0%	-7.2%	26.7µM*
O=C(Nc1ccnn1C1CCN(Cc2ccc(-c3ccco3)cc2)CC1)C1CC1	.	.	11.2µM*	.
CC(=O)Nc1cccc(C(=O)NC2(c3ccc(F)cc3)CCC2)c1	.	.	-1.3%	.
COC(=O)Cc1c(C)c2ccc(OCc3cccc(Cl)c3)c(C)c2oc1=O	.	.	-53.8%	.
O=C(O)Cc1sc(Nc2ccccc2)nc1-c1cccs1	-1.2%	79.4µM*	?	21.2µM*

Bioassay records: PubChem, National Center for Advancing Translational Sciences (NCATS)
